# In the library only some 10% were active in any assay of this set; here they are far more common.
# JMJD2A Tudor = JMJD2A Tudor domain (human) inhibition. AlphaScreen JMJD2A-Tudor / H3K4me3 peptide binding. O75164. AID 504339. Potency, µM (top dose mostly 114 µM), without a hit: top-dose activity change, negative = inhibition, actives largely listed as inhibitors. actives 4.4% (n = 390,000); further: on the % scale 0 is the no-effect control and ±100 the full control effect; nearly all actives have a fitted effect of over 50% in size
# HP1b chromo inh = inhibitors of HP1-beta chromodomain binding to methylated histone tails | AID 540317 | actives 0.56% (n = 390,000) | Potency, µM (highest dose often 114 µM), for the others: top-dose activity change, negative = inhibition, actives largely listed as inhibitors | AlphaScreen HP1-beta / biotin-H3K9me3 peptide binding | P83916; further: nearly all actives have a fitted effect of over 70% in size
#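 HP1-beta protein (50 nM final) preincubated 30 min at room temperature with biotinylated H3(1-18)K9me3 peptide (50 nM) in PBS pH 7.4, 0.01% Tween-20, then compound added for 30 min. AlphaScreen streptavidin donor/nickel chelate acceptor beads (10 ug/mL final), 30 min dark, luminescence read.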
# GLS inhibitor = glutaminase GLS (human) inhibition | AID 624170 | O94925 | GLS enzymatic activity, qHTS titration | actives 0.21% (n = 410,000) | Potency, µM (doses to about 45.5 µM), for the others: at the top dose activity change, negative = inhibition, most hits filed as inhibitors; further: on the % scale 0 is the no-effect control and ±100 the full control effect
#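 Human kidney-isoform GLS in 45 mM KH2PO4 pH 8.2, 0.02% Tween-20, with compound, started with 1mM L-Glutamine (added stock). Glutamate oxidase/HRP/Amplex red coupled fluorescence read at start and after 30 min at RT.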
# BAZ2B block = BAZ2B (human) inhibition; AlphaScreen BAZ2B-H3K14Ac peptide displacement; actives 4.4% (n = 360,000); Q9UIF8; AID 504333; Potency, µM (titrated, usually from 114 µM), inactives show at the highest dose activity change, negative = inhibition, most hits filed as inhibitors; further: on the % scale 0 is the no-effect control and ±100 the full control effect; nearly all actives have a fitted effect of over 60% in size
# Target sequence (Q9UIF8 whole entry, looked up): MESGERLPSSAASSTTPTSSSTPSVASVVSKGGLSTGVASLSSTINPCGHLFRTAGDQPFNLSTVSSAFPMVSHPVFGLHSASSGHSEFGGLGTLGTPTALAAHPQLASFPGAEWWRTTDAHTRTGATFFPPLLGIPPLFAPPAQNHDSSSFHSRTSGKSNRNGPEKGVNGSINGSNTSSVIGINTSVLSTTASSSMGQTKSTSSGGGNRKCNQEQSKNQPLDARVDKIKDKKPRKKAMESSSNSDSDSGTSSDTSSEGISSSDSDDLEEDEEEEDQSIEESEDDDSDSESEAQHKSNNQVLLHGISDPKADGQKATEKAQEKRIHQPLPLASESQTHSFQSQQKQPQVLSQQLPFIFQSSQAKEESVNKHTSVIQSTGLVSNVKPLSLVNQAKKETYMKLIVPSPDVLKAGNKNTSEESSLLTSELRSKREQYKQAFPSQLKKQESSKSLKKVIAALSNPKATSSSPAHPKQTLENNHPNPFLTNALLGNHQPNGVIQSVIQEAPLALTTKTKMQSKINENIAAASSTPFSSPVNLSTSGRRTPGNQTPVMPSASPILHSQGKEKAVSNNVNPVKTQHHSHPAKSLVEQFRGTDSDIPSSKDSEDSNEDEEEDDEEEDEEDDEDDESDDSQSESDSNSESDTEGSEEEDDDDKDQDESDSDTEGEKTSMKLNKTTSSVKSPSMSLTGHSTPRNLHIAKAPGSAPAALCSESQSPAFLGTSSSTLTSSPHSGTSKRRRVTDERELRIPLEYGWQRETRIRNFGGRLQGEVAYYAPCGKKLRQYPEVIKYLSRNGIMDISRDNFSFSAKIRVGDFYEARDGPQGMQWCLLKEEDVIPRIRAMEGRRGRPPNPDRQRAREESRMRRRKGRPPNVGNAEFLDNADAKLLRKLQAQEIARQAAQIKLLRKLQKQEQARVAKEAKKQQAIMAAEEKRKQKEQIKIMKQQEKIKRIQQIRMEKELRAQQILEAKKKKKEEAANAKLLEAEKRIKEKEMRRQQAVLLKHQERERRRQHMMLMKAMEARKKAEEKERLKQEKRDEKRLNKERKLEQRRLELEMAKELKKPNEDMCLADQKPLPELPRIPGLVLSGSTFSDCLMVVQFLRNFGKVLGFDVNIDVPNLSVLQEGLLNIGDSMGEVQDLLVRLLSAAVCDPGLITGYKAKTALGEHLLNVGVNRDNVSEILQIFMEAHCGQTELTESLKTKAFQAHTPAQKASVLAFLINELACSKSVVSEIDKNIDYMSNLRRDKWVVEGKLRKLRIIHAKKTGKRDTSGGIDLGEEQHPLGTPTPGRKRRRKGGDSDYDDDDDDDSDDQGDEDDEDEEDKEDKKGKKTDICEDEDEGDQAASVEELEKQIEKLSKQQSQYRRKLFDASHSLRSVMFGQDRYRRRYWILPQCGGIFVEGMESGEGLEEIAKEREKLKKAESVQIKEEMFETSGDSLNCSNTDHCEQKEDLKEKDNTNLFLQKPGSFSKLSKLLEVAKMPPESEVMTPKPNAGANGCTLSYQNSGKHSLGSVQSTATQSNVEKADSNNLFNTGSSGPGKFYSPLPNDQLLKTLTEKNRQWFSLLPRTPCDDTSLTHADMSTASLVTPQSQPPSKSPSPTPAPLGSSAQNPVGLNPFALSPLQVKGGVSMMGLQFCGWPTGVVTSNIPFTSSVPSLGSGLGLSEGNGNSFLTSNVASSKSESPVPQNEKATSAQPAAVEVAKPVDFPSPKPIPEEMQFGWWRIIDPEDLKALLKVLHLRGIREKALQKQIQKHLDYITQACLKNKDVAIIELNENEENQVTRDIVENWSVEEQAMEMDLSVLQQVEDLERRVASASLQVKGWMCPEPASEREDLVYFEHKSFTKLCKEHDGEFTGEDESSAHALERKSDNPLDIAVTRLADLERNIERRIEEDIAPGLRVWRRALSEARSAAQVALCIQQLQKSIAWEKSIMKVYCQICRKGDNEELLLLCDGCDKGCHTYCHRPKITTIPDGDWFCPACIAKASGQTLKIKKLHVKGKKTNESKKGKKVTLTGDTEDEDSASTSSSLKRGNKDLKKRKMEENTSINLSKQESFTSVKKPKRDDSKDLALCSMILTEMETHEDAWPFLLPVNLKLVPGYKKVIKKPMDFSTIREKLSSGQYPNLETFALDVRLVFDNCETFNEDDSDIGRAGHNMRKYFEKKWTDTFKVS
#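 Multi-concentration screen (max 110 uM) measuring displacement of acetylated histone H3 peptide from BAZ2B by AlphaScreen, using 50 nM protein, 50 nM peptide and 10 ug/mL streptavidin donor plus Ni-chelate acceptor beads.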
# G9a inh = inhibitors of human histone lysine methyltransferase G9a | AID 504332 | Potency, µM (series often up to 102 µM), for inactives: at the highest dose activity, negative = inhibition, usual class: inhibitors | Q96KQ7 | G9a H3K9 monomethylation, AlphaScreen, 2 h | actives 8.8% (n = 350,000); further: on the % scale 0 is the no-effect control and ±100 the full control effect; nearly all actives have a fitted effect of over 75% in size
#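 Quantitative HTS format: methyltransferase activity on a biotin-tagged H3K9 peptide is measured by AlphaScreen, using a rabbit anti-monomethyl-H3K9 antibody with streptavidin donor and anti-IgG acceptor beads. Final levels are 20 nM enzyme, 500 nM peptide, 20 uM SAM; 2 h RT.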
# Starred values were filed as active, the others as inactive; ? = inconclusive; · = no result given; ! = not active in a repeat; [ ] = remark or other dose. The call rests on the fitted dose curve; in most records, active means well fitted curve in the direction sought with a large enough effect; inconclusive means small, poorly fitted or top-dose-only effect, or another doubt; inactive means no such curve, though single readings can be large; an effect the other way counts as inactive or inconclusive. Potency means the concentration at half of the fitted maximal effect.
SMILES,JMJD2A Tudor,HP1b chromo inh,GLS inhibitor,BAZ2B block,G9a inh
C[C@@]1(O)CCOC(=O)C1,·,·,·,·,12%[21.5 µM]
O=C(C1CCN(S(=O)(=O)N2CCOCC2)CC1)N1CCN(Cc2ccc3c(c2)OCO3)CC1,-5%,26%,18%,-5%,-32%
CCCSc1ccc([C@@H]2[C@@H]3C(=O)N(C)C(=O)[C@@H]3[C@]3(C(=O)OC)CCCN23)cc1OC,-27%,24%,16%,?,-9%[2.33 µM]
Cc1ccc(NC(=S)NCCc2c[nH]c3ccccc23)c(C)c1,?,-9%,11%,35µM*,?
CCCOc1ccccc1-c1nc(SCC(=O)c2ccccc2)n[nH]1,-3%,46%,-1%,-7%,-34%[59 µM]
N#Cc1ccc(-c2cccs2)nc1SCc1ccc(Cl)cc1Cl,70%,105%,2%,31%,125%[59 µM]
Cc1ccc2c(CC(=O)N(Cc3ccc(Cl)cc3)Cc3ccco3)coc2c1,11%,47%,-11%,-5%,-16%[59 µM]
N#Cc1c([N+](=O)[O-])cc([N+](=O)[O-])cc1S(=O)(=O)Cc1ccccc1,79µM*,-38%,-2%,?,?
O=C(Cn1cnc([N+](=O)[O-])c1)Nc1ccc(F)c(Cl)c1,-13%,4%,4%,-13%,50µM*
Cc1ccc(CNC(=O)CSCc2cccc(F)c2)cc1,50µM*,-6%,?,·,-22%
CCC(=O)Nc1nc(C)c(-c2csc(Nc3cccc(C(=O)O)c3)n2)s1,-21%,-18%,?,?,45µM*
COc1ccc(C(c2nnnn2C2CCCCC2)N2CCN(C)CC2)c(OC)c1 (configuration not stated),-3%,29%,2%,-10%,-37%
Cc1ccc(NS(=O)(=O)c2ccc(-c3cc(C)no3)cc2)c(C)c1,-6%,45%,3%,-2%,1%[59 µM]
CCCCN1C(=O)c2ccccc2C1=O,7%,·,·,·,·
Cc1ccc(N2C(=O)c3ccccc3C2=O)cc1,0%,21%,-1%,-10%,·
Cc1nn(-c2ccc(N3CCCC3)nn2)c(C)c1CCC(=O)NCc1ccc(F)cc1,-8%,75%,3%,79µM*,0%[59 µM]
CCOC(=O)c1c(C)[nH]c(C)c1S(=O)(=O)N1CCC(C(=O)NCc2ccc(OC)cc2)CC1,89µM*,3%,6%,3%,-2%[59 µM]
Nc1cc([N+](=O)[O-])ccc1Nc1ccc(O)cc1,56µM*,?,13%,32µM*,10µM*
COc1cc2c(C(=O)N3CCN(c4ccc(F)cc4)CC3)cn(CC(C)C)c(=O)c2cc1OC,-22%,11%,17%,-5%,-5%[59 µM]
COc1ccc(C#Cc2cnc3c(c2)C(=O)N([C@@H](C)CO)C[C@@H](C)[C@@H](CN(C)CC2CCOCC2)O3)cc1,·,·,0%,·,·
N#C/C(=C\c1ccc(O)c(Br)c1)C(=O)NCc1ccccc1,-3%,31%,9%,-36%,·
CC(C)(C)c1ccc(/C=N/N2C(=O)CSC2=S)cc1,-34%,-5%,23%,?,?
Cc1cc(OC(=O)C(C)(C)C)c([N+](=O)[O-])c(=O)[nH]1,-6%,28%,-7%,4%,1.4µM*
Cc1cccc(C(=O)NC2C(=O)NNC2c2ccc(Cl)cc2)c1 (configuration not stated),-29%,11%,7.9µM*,·,16µM*
CCCC1=Nc2cc(C(=O)N3CCC(C)CC3)ccc2Sc2ccc(C)cc21,-20%,27%,-3%,12%,11%[59 µM]
CCOc1ccc(-c2nnc(N3CCOCC3)c3ccccc23)cc1,2%,26%,0%,0%,10%
Cc1ccc(S(=O)(=O)Nc2cc3c(cc2N2CCOCC2)n(C)c(=O)c(=O)n3C)cc1,-2%,52%,0%,-22%,?
CC(=O)c1cccc(NC(=O)c2ccc(C(=O)Nc3cccc(C(C)=O)c3)nc2)c1,20µM*,14%,3%,?,?
COC(=O)c1ccc(C2/C(=C(/O)c3ccc4c(c3)CC(C)O4)C(=O)C(=O)N2CCN2CCOCC2)cc1 (configuration not stated),?,46%,0%,-17%[57.1 µM],50µM*
O=C(c1ccc(F)cc1)C1CCN(CCn2c(=O)[nH]c3ccccc3c2=O)CC1,-19%,1%,1%,?,0.79µM*!
